The values that follow come from PubChem BioAssay (NCI).

Compounds without any hit were thinned out: in the full panel of roughly 83,000, 20% have a hit.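 Treatment: one concentration, 48 hours, 96-well format. Scoring: percent growth, with anything below 10 considered active.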 A number with no mark means an inactive call. Active and inactive are the calls of the source.

Test in all cases: NCI-60 one-dose screen, 48 h (100 = growth as untreated, 0 = no growth, -100 = all killed)
Holding throughout (details): 10 µM unless noted

Test [1] concerns NCI-H23 lung.
The subject of test [2] is NCI-H226 lung.
For test [3], the system named is NCI-H322M lung.
Test [4] has as its system HOP-62 NSCLC.
Test [5] relates to NCI-H460 lung.
Test [6] has as its system HOP-92 NSCLC.
The test system of test [7] is NCI-H522 lung.
Test [8] relates to A549/ATCC NSCLC.
Test [9] concerns 786-0 renal.
The subject of test [10] is COLO 205 colon.
For test [11], the system named is DU-145 prostate.
Test [12] deals with K-562 leukemia.
Test [13] deals with MALME-3M melanoma.
Test [14] has as its system MDA-MB-231 breast.
Test [15] deals with SF-268 CNS.
In test [16] the test system is SF-295 CNS.
The test system of test [17] is SF-539 CNS.
Test [18] deals with UACC-257 melanoma.
Test [19] concerns M14 melanoma.

On to `O=C(O)C(/C=C/c1ccco1)=N\Nc1nc(-c2ccc(Cl)cc2)cs1`, for which the growth in test [1] is 57.7%; in test [2], 84%; in test [3] it was 68.5%; in [4], 46.4%; in test [5], 37.6%; in test [6], 51.8%. For the same molecule, the growth in [7] was 39.4%; in [8], 51.4%; in test [9], 51.8%; in test [10] it was 94.6%; in test [11], 70.1%; in [12] it was 65.7%. Also, the growth in test [13] was 79%; in test [14], 84.8%; in test [15], 50.9%; in test [16] it was 27.8%; in [17], 43.4%; in test [18], 72.2%. In test [19], the growth is 43.7%.
On to `Cc1cccc(Oc2ccc(Nc3ncnc4ccc(NC(=O)CNCCO)cc34)cc2Cl)c1`, for which the growth in [1] was 85.1%; in [2] it was 96.7%; in test [3] it was 18.9%; in [4], 78.2%; in [5], 39.2%; in test [6], 30.4%. The growth is 31.6% in test [7]; 52.8% in test [8]; 55.7% in test [9]; 56.2% in test [10]; 44.3% in test [11]; 13.5% in test [12]. Further, the growth was 70.5% in test [13]; 74.3% in test [14]; 61.7% in test [15]; 79.9% in [16]; 64.6% in test [17]; 93.4% in [18]. For the same molecule, the growth in test [19] is 74.3%.
Regarding `Cc1c2c(cc[n+]1Cc1ccc(F)cc1)c1ccc(OCc3cccc(F)c3)cc1n2Cc1cccc(F)c1`, the growth in test [1] is -58.1% (active); in [2], -66.9% (active); in test [3] it was -72.1% (active); in test [4], -91.2% (active); in test [5] it was -78% (active); in test [6], -73.9% (active). In addition, the growth was -80.1% (active) in [7]; 25.1% in test [8]; -85.8% (active) in test [9]; -91.1% (active) in [10]; -90.8% (active) in test [11]; -15.8% (active) in test [12]. The growth in test [13] is -79.6% (active); in [14], -87.7% (active); in [15], -94.2% (active); in [16] it was -68.5% (active); in [17], -65.4% (active); in test [18], -86% (active). Also, the growth in test [19] is -82.1% (active).
With `COc1ccc(-c2nc(N=Nc3c(O)[nH]c4ccccc34)nc(N3CCOCC3)c2C#N)cc1`, the growth in [1] is 81.9%; in test [2] it was 38.4%; in test [3] it was 77.1%; in test [4], 68%; in [5], 46.5%; in [6] it was 19.6%. Besides, the growth in test [7] was 72.1%; in test [8] it was 51.7%; in test [9], 79.7%; in test [10] it was 67.8%; in test [11], 63.7%; in test [12], 75%. The growth is 51% in test [13]; 42.6% in test [14]; 62.4% in test [15]; 86.4% in test [16]; -47.2% (active) in test [17]; 73.6% in test [18]. Besides, in test [19], the growth was 60.9%.
In the case of `COc1ccc(/C=N/NC(=O)c2cccc3cc[nH]c23)cc1O`, the growth is 55.7% in [1]; 90.4% in test [2]; 49.8% in test [3]; 36.3% in [4]; 7.44% (active) in [5]; 57.2% in [6]. For the same molecule, the growth is 54.8% in [7]; 50.5% in test [8]; 30.9% in test [9]; 55.7% in [10]; 28.3% in test [11]; 27.8% in test [12]. For the same molecule, the growth in test [13] is 43%; in test [14], 55.2%; in [15], 53%; in [16], -20.3% (active); in test [17], -18.8% (active); in test [18], 47.3%. Moreover, the growth in test [19] is 0.307% (active).
`Fc1ccc(C2CC(c3cccc(Nc4ccncc4)c3)=NN2c2cc(Cl)cc(Cl)c2)cc1` (configuration not stated): the growth in test [1] was 80.2%; in test [2], 90.5%; in test [3] it was 73%; in [4] it was 44.4%; in test [5] it was -75.5% (active); in test [6] it was 58.3%. The growth in test [7] was 73%; in test [8], 29.1%; in test [9], 102%; in [10], -54.5% (active); in [11], 30.2%; in test [12] it was 0.115% (active). Further, the growth in test [13] was 15.3%; in [14], 61.4%; in [15], 72.4%; in test [16] it was 63.3%; in test [17], 83%; in test [18] it was 85.9%. Further, in [19], the growth is 104%.
As to `O=C(Nc1cccc(Cl)c1)Oc1c(Br)c(Br)c(Br)c(Br)c1Br`, the growth in [1] is 91%; in [2] it was 81.3%; in test [3], 107%; in [4], 56.1%; in test [5] it was 99.7%; in test [6] it was 66.5%. Moreover, the growth was 58.8% in [7]; 73.7% in test [8]; 93.8% in test [9]; 100% in test [10]; 105% in test [11]; 78.5% in test [12]. Further, the growth in [13] was 90.7%; in test [14], 103%; in [15], 91.4%; in test [16], 79.2%; in [17] it was 98.1%; in [18], 69.4%. Moreover, the growth in test [19] is 90.9%.
As for `O=c1[nH]nc(-c2ccc(Cl)cc2)cc1Cc1cccc([N+](=O)[O-])c1`, the growth in test [1] was 104%; in [2] it was 91.9%; in test [3], 119%; in test [4], 96.3%; in test [5], 99.9%; in test [6], 44.2%. Moreover, the growth in [7] is 90.6%; in [8], 81.9%; in test [9] it was 103%; in test [10], 101%; in test [11] it was 98.7%; in [12], 94.2%. In addition, the growth in [13] is 119%; in test [14], 72.6%; in [15] it was 95.4%; in test [16] it was 92.4%; in [17] it was 98.5%; in test [18], 97%. Also, the growth in test [19] was 107%.
For the molecule `CCN(CC)CCCC(Nc1c2ccc(Cl)cc2nc2ccc(OC)cc12)c1ccc(Cl)cc1` (configuration not stated), the growth was 62.1% in test [1]; 37% in [2]; -17.1% (active) in test [3]; 25.4% in test [4]; -69.2% (active) in test [5]; 7.29% (active) in test [6]. Besides, the growth is -68.7% (active) in [7]; -42.5% (active) in test [8]; -84% (active) in test [9]; -73.8% (active) in [10]; 23.8% in test [11]; -58.2% (active) in [12]. Moreover, the growth was -82.3% (active) in [13]; -59.1% (active) in test [14]; 14.2% in [15]; -85.7% (active) in test [16]; -90.9% (active) in [17]; -86.7% (active) in test [18]. Moreover, the growth in test [19] was -89% (active).
For the molecule `CC(C)(C)CC(C)(C)Nc1c(-c2ccc3c(c2)OCO3)nc2cnccn12`, the growth in test [1] was 97.7%; in [2], 90.1%; in test [3], 101%; in test [4], 97.9%; in test [5], 97.2%; in test [6] it was 70.3%. The growth in test [7] was 74.1%; in [8] it was 82.7%; in test [9] it was 67.7%; in [10] it was 102%; in test [11], 101%; in [12], 72%. Further, the growth in test [13] was 111%; in [14] it was 83.9%; in test [15] it was 84.1%; in test [16] it was 86.2%; in test [17], 91.5%; in test [18], 101%. Besides, the growth in [19] is 45.9%.
In the case of `O=C1c2ccccc2C(=O)c2c(NCCN=Cc3ccccc3O)cccc21`, the growth is 66.6% in test [1]; 56.3% in test [2]; 68.3% in test [3]; 21.7% in test [4]; 20.9% in [5]; 32% in test [6]. The growth in test [7] is 58.2%; in [8] it was 49%; in test [9], -48.4% (active); in [10], 42.2%; in test [11], -26% (active); in test [12], 41.6%. The growth in [13] is 80.2%; in test [14] it was 66.3%; in test [15], 51.2%; in [16] it was 2.48% (active); in [17], 62%; in [18], -14.3% (active). Also, the growth in [19] was 35.6%.
On to `C(=N\Nc1ncc(-c2cc3cc4c(cc3o2)OCO4)s1)/c1c[nH]c2ccccc12`, for which the growth in test [1] was -25.8% (active); in test [2], -56.3% (active); in test [3], 26.7%; in test [4], -18.4% (active); in test [5], -27.2% (active); in test [6], -0.218% (active). Moreover, the growth is -42.2% (active) in test [7]; -38.6% (active) in test [8]; -40% (active) in [9]; -28.8% (active) in [10]; -41.3% (active) in test [11]; 4.08% (active) in test [12]. Moreover, the growth in test [13] is -45.6% (active); in test [14], -27% (active); in test [15] it was -34.6% (active); in test [16] it was -41.1% (active); in test [17] it was -80% (active); in [18] it was 3.52% (active). In addition, the growth in test [19] is 16.6%.
With `OC1(c2ccc(Cl)c(C(F)(F)F)c2)CCN(CCCC(c2ccc(F)cc2)c2ccc(F)cc2)CC1`, the growth was -74.9% (active) in test [1]; 28.9% in test [2]; -75.5% (active) in [3]; -94.6% (active) in [4]; -95% (active) in test [5]; -87.5% (active) in test [6]. Also, the growth is -80.5% (active) in test [7]; -70.7% (active) in test [8]; -97.6% (active) in [9]; -92.6% (active) in test [10]; -97% (active) in [11]; -20.2% (active) in test [12]. Also, the growth in test [13] is -75.3% (active); in test [14], -87.6% (active); in test [15], -90% (active); in test [16], -85.3% (active); in test [17] it was -74.6% (active); in test [18], -85.6% (active). Moreover, in test [19], the growth is -84.8% (active).
